# CYP2C19 activ: cytochrome P450 2C19 (human) activation | P33261 | recombinant CYP2C19, luciferin-H EGE luminescence; active compounds read high; 0 = fully inhibited enzyme, 1 = untreated enzyme | activation factor at 5 µM | 96,000 tested, under 10 active | AID 1025;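 active = activation factor of at least 2 at 5 µM in the primary screen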;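 note: 0 = wells with 2.5 mM tranylcypromine and 1 = vehicle-only wells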
# Target sequence (P33261 whole entry, looked up): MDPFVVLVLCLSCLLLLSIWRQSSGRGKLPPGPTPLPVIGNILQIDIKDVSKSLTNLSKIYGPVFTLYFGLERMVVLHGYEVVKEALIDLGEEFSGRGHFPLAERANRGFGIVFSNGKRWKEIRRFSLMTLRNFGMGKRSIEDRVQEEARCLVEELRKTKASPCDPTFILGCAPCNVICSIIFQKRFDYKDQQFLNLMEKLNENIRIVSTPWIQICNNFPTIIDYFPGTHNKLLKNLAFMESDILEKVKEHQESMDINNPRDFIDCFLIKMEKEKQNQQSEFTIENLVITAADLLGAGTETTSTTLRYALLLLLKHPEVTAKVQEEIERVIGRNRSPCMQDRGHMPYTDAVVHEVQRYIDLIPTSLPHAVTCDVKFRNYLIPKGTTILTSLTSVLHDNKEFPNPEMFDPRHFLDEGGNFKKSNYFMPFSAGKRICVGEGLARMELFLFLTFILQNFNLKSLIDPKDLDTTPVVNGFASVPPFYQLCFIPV
# CYP2C19 inh: blocks human cytochrome P450 2C19; P33261; CYP2C19 Supersomes, luciferin-H EGE luminescence, 30 min; inhibition, % at 5 µM; hit rate 21% among 96,000;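 active = CYP2C19 inhibition above a set limit at 5 µM in the primary screen, cut at about 50% in these data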;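 note: plate controls were negative control wells for no effect and 2.5 mM tranylcypromine positive control for full effect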
# CYP2C9 activ: increases human cytochrome P450 2C9 activity; recombinant CYP2C9, luciferin-H conversion, luminescence; active compounds read high; factor 1 = untreated enzyme, 0 = blocked; hit rate 1.4% among 96,000; P11712; activation factor at 5 µM;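 active = activation factor of 2 or more for CYP2C9 at a 5 µM dose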;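 note: 0 = sulfaphenazole-blocked wells and 1 = vehicle-only wells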
# CYP2C9 inh: blocks human cytochrome P450 2C9. P11712. CYP2C9 Supersomes, luciferin-H conversion, luminescence. inhibition, % at 5 µM. hit rate 20% among 96,000;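 active = blocking of liver enzyme CYP2C9 beyond about 50% at 5 µM, limit read from the data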
# F-actin modifier: modifiers of cytoskeleton assembly. HUVEC TNFa F-actin phalloidin imaging, high content. inhibition, % at 2 µM. hit rate 0.18% among 91,000;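 active = inhibition above the batch mean plus 3 SD and confirmed as a hit by visual image inspection, cut at about 30% in these data, passing the limit was not always enough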
# E-sel TNF inh: TNF alpha driven E-selectin expression inhibition; HUVEC TNFa-induced E-selectin immunofluorescence, high content; inhibition, % at 2 µM; hit rate 0.71% among 120,000;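 active = inhibition above the batch mean plus 3 SD, and confirmed as a hit on visual image review, cut at about 43% in these data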;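 note: 0% = TNF-stimulated DMSO wells and 100% = unstimulated control wells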
# Active calls of the source: *; . = no result shown. Compounds with a hit are over-represented: about 22% of the library has one in this group of screens.
SMILES,CYP2C19 activ,CYP2C19 inh,CYP2C9 activ,CYP2C9 inh,F-actin modifier,E-sel TNF inh
O=C(NCc1ccc2c(c1)OCO2)c1c(F)c(F)c(F)c(F)c1F,0.2,81.3*,0.7,28.1,-14.4,17.8
O=C(CSc1nc(Nc2ccccc2)nc(N2CCOCC2)n1)Nc1ccccc1Cl,0,95.2*,0,97.0*,0.5,-18.6
COc1ccc(CNC(=O)CN2CCC(C(=O)c3ccc(OC)cc3)CC2)cc1,0.4,63.0*,0.3,70.2*,-18.2,-14.7
COC(=O)c1cc(-c2c(C)oc3cc(O)ccc3c2=O)c(C)o1,.,.,.,.,-27.9,-6.3
Cc1ccccc1N=C(NOCc1ccc(Cl)cc1Cl)c1nonc1N,0.6,43.8,0.3,70.5*,-10.1,9.9
CC(C)C1N=C2c3ccccc3N=C(SCC#N)N2C1=O (configuration not stated),1,-2.5,1,-4.3,-9.0,.
Cc1ccc(C2=NC3(CCCCC3)N=C2SCC(=O)Nc2ccc3c(c2)OCCO3)cc1,.,.,.,.,.,-6.1
CCOC(=O)N1CCN(C(=O)c2ccc(CS(=O)(=O)c3ccccc3OC)o2)CC1,1,-2.7,0.8,22.1,-7.4,-14.8
Cc1cc(Br)c(NC(=O)COC(=O)C2CC2C)c(Br)c1 (configuration not stated),.,.,.,.,.,-16.4
O=S(=O)(Nc1cc(Cl)ccc1N1CCCCC1)c1cccs1,0.2,81.5*,0.5,53.2*,0.6,.
COc1ccc(C(CNC(=O)COc2ccccc2-c2ccccc2)N2CCOCC2)cc1 (configuration not stated),.,.,.,.,.,-9.8
CCOC(=O)C1=C(CSc2nc(-c3ccncc3)ccc2C#N)OC(N)=C(C#N)C1c1cccnc1 (configuration not stated),0,98.8*,0,96.4*,.,31.7
COc1cc(NS(=O)(=O)c2ccc(F)cc2)c(C(=O)O)cc1OC,1,3.7,0.4,55.7*,-56.0,16.2
O=S(=O)(NC1CC1)c1ccc(S(=O)(=O)N2CCCc3ccccc32)cc1,0.1,89.5*,0.2,78.4*,20.9,9.5
Cc1nnc(SCC(=O)c2ccccc2)n1Cc1ccccc1,.,.,.,.,.,16.6
CC(NC(=O)COC(=O)CCNC(=O)c1ccco1)C12CC3CC(CC(C3)C1)C2 (configuration not stated),0.5,51.2*,0.4,55.6*,-34.6,.
Cc1ccc(S(=O)(=O)Oc2ccc(/C=C3\N=C(c4cccc(C)c4)OC3=O)cc2)cc1,1,4.0,0.7,26.0,5.2,.
CCOc1ccc(/C=N/n2cnnc2)cc1,0.2,81.7*,0.6,43.3,6.5,-8.1
Cc1ccc(-c2nnn(CC(=O)N(c3cccc(F)c3)C(C(=O)NC(C)(C)C)c3ccco3)n2)o1 (configuration not stated),.,.,.,.,.,1.8
NC(=S)NNC(=O)[C@@H]1CCCC[C@@H]1C(=O)O,.,.,.,.,.,4.1
CC(NC(=O)CC1Sc2ccccc2NC1=O)c1ccccc1 (configuration not stated),.,.,.,.,.,22.5
CC1CCC(C(C)C)C(OC(=O)COC(=O)c2ccc(N)cc2)C1 (configuration not stated),.,.,.,.,.,18.9
Cc1cccc(NC(=O)C2CCCN(S(=O)(=O)c3cccc4nonc34)C2)c1 (configuration not stated),.,.,.,.,.,-1.5
COc1ccc2c(c1)c(C(O)CN1CCN(Cc3ccc4c(c3)OCO4)CC1)c(C)n2C (configuration not stated),0.9,11.4,0.9,13.5,-23.1,12.4
O=C1CC(c2ccc(S(=O)(=O)Nc3cc(C(F)(F)F)cc(C(F)(F)F)c3)cc2)CN1 (configuration not stated),0.6,38.0,0.2,78.6*,.,15.4
SMILES,CYP2C19 activ,CYP2C19 inh,CYP2C9 activ,CYP2C9 inh,F-actin modifier,E-sel TNF inh
CCOC(=O)c1c(C)sc2c1N(C(C)=O)c1cc(Cl)ccc1S2,0.4,60.2*,0.8,22.9,-7.1,-3.5
O=C(NNC(=O)c1ccc(SCC2CCCO2)c([N+](=O)[O-])c1)c1ccc(Cl)c([N+](=O)[O-])c1 (configuration not stated),0.9,12.0,0.3,73.6*,5.8,1.3
O=C(O)c1ccccc1C(=O)OCc1ccccc1,1,-2.2,1.1,-8.3,6.7,14.0
CCN(CC)c1ccc(N2C(=O)C3CCCCC3C2=O)cc1[N+](=O)[O-] (configuration not stated),.,.,.,.,.,12.1
Cc1ccc(S(=O)(=O)NC(CC(C)C)C(=O)Nc2nccs2)cc1 (configuration not stated),0.6,43.2,0.2,81.0*,9.0,-2.4
O=C(c1ccccc1)n1ccc(-c2cnc(-c3ccccc3)s2)n1,0.4,56.4*,0.8,15.0,.,3.1
Cc1cnc(C(=O)Nc2ccc(C)c(S(=O)(=O)N(C)C)c2)cn1,.,.,.,.,.,8.6
O=C(O)CCNS(=O)(=O)c1ccc2ccccc2c1,1,-4.7,1.3,-33.6,-8.4,25.4
COC(=O)C(NC(C)=O)(Nc1nc2ccc(C)cc2s1)C(F)(F)F (configuration not stated),0.3,74.8*,0.2,78.3*,0.3,-14.1
CCOC(=O)C1CCN(Cc2ccc(O)c(OC)c2)CC1,0.7,30.3,1,3.2,.,.

# High-throughput results (PubChem)
